The campaign covered roughly 5,500 compounds. About 2,000 (36%) were called active. About 18% were inconclusive and are not listed. Rule as the data show it: active = normalized growth mostly below about 0.91 (no sharp cut-off); inconclusive = no clear call, values can overlap the other calls; inactive = mostly above about 0.92. The list shows a part of the results.
Test: chemical genetic growth profiling, strain panel (AID 1159580);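 also: tested at 20 µM; growth read once vehicle control cultures reached saturation at 30 °C; 1 = growth at the plate median or of vehicle wells; lower values mean less growth of the strain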
Conditions: growth OD

Measured: normalized growth

C[C@H]1O[C@@H](O[C@H]2[C@@H](O)C[C@H](O[C@H]3[C@@H](O)C[C@H](O[C@H]4CC[C@]5(C)C6C[C@@H](O)[C@]7(C)[C@@H](C8=CC(=O)OC8)CC[C@]7(O)C6CC[C@@H]5C4)O[C@@H]3C)O[C@@H]2C)C[C@H](O)[C@@H]1O (some centres undefined)
inactive: S. cerevisiae deletion strains, locus YJR043C, strain POL32, stronger effect = lower value 1.01 | S. cerevisiae deletion strains, locus YJR066W, strain TOR1, stronger effect = lower value 0.966 | S. cerevisiae deletion strains, locus YKL009W, strain mrt4, stronger effect = lower value 0.969 | S. cerevisiae deletion strains, locus YKL068W, stronger effect = lower value 0.986 | S. cerevisiae deletion strains, locus YKL085W, strain MDH1 (second series), stronger effect = lower value 0.991 | S. cerevisiae deletion strains, locus YKL085W, strain MDH1, stronger effect = lower value 0.991 | S. cerevisiae deletion strains, locus YKL160W, strain elf1, stronger effect = lower value 0.93 | S. cerevisiae deletion strains, locus YKR001C, strain vps1, stronger effect = lower value 0.971 | S. cerevisiae deletion strains, locus YKR026C, strain gcn3, stronger effect = lower value 1 | S. cerevisiae deletion strains, locus YKR091W, strain srl3, stronger effect = lower value 0.984 | S. cerevisiae deletion strains, locus YLL001W, strain dnm1, stronger effect = lower value 0.921 | S. cerevisiae deletion strains, locus YLL026W, stronger effect = lower value 0.999 | S. cerevisiae deletion strains, locus YLL041C, strain sdh2, stronger effect = lower value 1 | S. cerevisiae deletion strains, locus YLR027C, strain aat2, stronger effect = lower value 1.03 | S. cerevisiae deletion strains, locus YLR039C, strain RIC1, stronger effect = lower value 0.973 | S. cerevisiae deletion strains, locus YLR058C, strain SHM2, stronger effect = lower value 1 | S. cerevisiae deletion strains, locus YLR102C, strain apc9, stronger effect = lower value 0.977 | S. cerevisiae deletion strains, locus YLR113W, strain HOG1, stronger effect = lower value 1.09 | S. cerevisiae deletion strains, locus YLR221C, strain rsa3, stronger effect = lower value 1.01 | S. cerevisiae deletion strains, locus YLR258W, strain gsy2, stronger effect = lower value 1.01 | S. cerevisiae deletion strains, locus YLR262C, strain YPT6 (second series), stronger effect = lower value 0.956 | S. cerevisiae deletion strains, locus YLR262C, strain YPT6, stronger effect = lower value 0.984 | S. cerevisiae deletion strains, locus YLR268W, strain sec22, stronger effect = lower value 0.959 | S. cerevisiae deletion strains, locus YLR320W, strain mms22, stronger effect = lower value 0.969 | S. cerevisiae deletion strains, locus YLR330W, strain CHS5, stronger effect = lower value 0.983 | S. cerevisiae deletion strains, locus YLR342W, strain FKS1 (second series), stronger effect = lower value 1.02 | S. cerevisiae deletion strains, locus YLR342W, strain FKS1, stronger effect = lower value 0.983 | S. cerevisiae deletion strains, locus YLR357W, strain rsc2, stronger effect = lower value 0.999 | S. cerevisiae deletion strains, locus YLR370C, strain arc18, stronger effect = lower value 0.994 | S. cerevisiae deletion strains, locus YLR371W, strain rom2, stronger effect = lower value 0.997 | S. cerevisiae deletion strains, locus YLR384C, strain iki3, stronger effect = lower value 1 | S. cerevisiae deletion strains, locus YLR418C, strain cdc73, stronger effect = lower value 1.01 | S. cerevisiae deletion strains, locus YML016C, strain PPZ1, stronger effect = lower value 0.998 | S. cerevisiae deletion strains, locus YML032C, strain rad52, stronger effect = lower value 0.988 | S. cerevisiae deletion strains, locus YML120C, strain ndi1, stronger effect = lower value 0.946 | S. cerevisiae deletion strains, locus YML124C, strain tub3, stronger effect = lower value 0.992 | S. cerevisiae deletion strains, locus YMR058W, strain fet3, stronger effect = lower value 0.984 | S. cerevisiae deletion strains, locus YMR078C, strain ctf18, stronger effect = lower value 0.981 | S. cerevisiae deletion strains, locus YMR125W, strain sto1, stronger effect = lower value 0.925 | S. cerevisiae deletion strains, locus YMR129W, stronger effect = lower value 0.996 | S. cerevisiae deletion strains, locus YMR205C, strain PFK2, stronger effect = lower value 0.942 | S. cerevisiae deletion strains, locus YMR223W, strain ubp8, stronger effect = lower value 0.993 | S. cerevisiae deletion strains, locus YMR231W, strain pep5, stronger effect = lower value 0.998 | S. cerevisiae deletion strains, locus YMR307W, strain GAS1, stronger effect = lower value 1.09 | S. cerevisiae deletion strains, locus YNL067W, strain RPL9B, stronger effect = lower value 1.03 | S. cerevisiae deletion strains, locus YNL071W, strain lat1, stronger effect = lower value 1 | S. cerevisiae deletion strains, locus YNL128W, strain TEP1, stronger effect = lower value 0.977 | S. cerevisiae deletion strains, locus YNL183C, strain NPR1, stronger effect = lower value 0.985 | S. cerevisiae deletion strains, locus YNL209W, strain ssb2, stronger effect = lower value 0.995 | S. cerevisiae deletion strains, locus YNL233W, strain BNI4, stronger effect = lower value 1.01 | S. cerevisiae deletion strains, locus YNL248C, strain rpa49, stronger effect = lower value 0.973 | S. cerevisiae deletion strains, locus YNL250W, strain rad50, stronger effect = lower value 0.974 | S. cerevisiae deletion strains, locus YNL271C, strain bni1, stronger effect = lower value 0.996 | S. cerevisiae deletion strains, locus YNL298W, strain CLA4, stronger effect = lower value 0.986 | S. cerevisiae deletion strains, locus YNL307C, strain MCK1, stronger effect = lower value 0.988 | S. cerevisiae deletion strains, locus YNL322C, strain KRE1 (second series), stronger effect = lower value 0.995 | S. cerevisiae deletion strains, locus YNL322C, strain KRE1, stronger effect = lower value 0.996 | S. cerevisiae deletion strains, locus YNR049C, strain mso1, stronger effect = lower value 0.986 | S. cerevisiae deletion strains, locus YNR052C, strain pop2, stronger effect = lower value 0.993 | S. cerevisiae deletion strains, locus YOL006C, strain TOP1, stronger effect = lower value 0.959 | S. cerevisiae deletion strains, locus YOL012C, strain htz1 0.951 | S. cerevisiae deletion strains, locus YOL147C, strain pex11, stronger effect = lower value 0.99 | S. cerevisiae deletion strains, locus YOR001W, strain rrp6, stronger effect = lower value 1.06 | S. cerevisiae deletion strains, locus YOR061W, strain CKA2, stronger effect = lower value 0.984 | S. cerevisiae deletion strains, locus YOR069W, strain VPS5, stronger effect = lower value 0.992 | S. cerevisiae deletion strains, locus YOR070C, strain gyp1, stronger effect = lower value 0.999 | S. cerevisiae deletion strains, locus YOR080W, strain dia2, stronger effect = lower value 0.985 | S. cerevisiae deletion strains, locus YOR083W, strain WHI5, stronger effect = lower value 0.945 | S. cerevisiae deletion strains, locus YOR106W, strain vam3, stronger effect = lower value 0.947 | S. cerevisiae deletion strains, locus YOR136W, strain idh2, stronger effect = lower value 0.974 | S. cerevisiae deletion strains, locus YOR144C, strain elg1, stronger effect = lower value 0.988 | S. cerevisiae deletion strains, locus YOR184W, strain ser1, stronger effect = lower value 0.979 | S. cerevisiae deletion strains, locus YOR231W, strain MKK1, stronger effect = lower value 1.04 | S. cerevisiae deletion strains, locus YOR265W, strain rbl2, stronger effect = lower value 0.993 | S. cerevisiae deletion strains, locus YOR270C, strain vph1, stronger effect = lower value 0.92 | S. cerevisiae deletion strains, locus YOR290C, strain snf2, stronger effect = lower value 0.973 | S. cerevisiae deletion strains, locus YOR316C, strain cot1, stronger effect = lower value 0.983 | S. cerevisiae deletion strains, locus YPL051W, strain arl3, stronger effect = lower value 1 | S. cerevisiae deletion strains, locus YPL078C, strain atp4, stronger effect = lower value 0.932 | S. cerevisiae deletion strains, locus YPL106C, strain sse1, stronger effect = lower value 1 | S. cerevisiae deletion strains, locus YPL240C, strain hsp82, stronger effect = lower value 0.99 | S. cerevisiae deletion strains, locus YPL241C, strain CIN2, stronger effect = lower value 0.998 | S. cerevisiae deletion strains, locus YPL256C, strain CLN2, stronger effect = lower value 1.04 | S. cerevisiae deletion strains, locus YPR119W, strain clb2, stronger effect = lower value 1 | S. cerevisiae deletion strains, locus YPR141C, strain kar3, stronger effect = lower value 0.984 | S. cerevisiae deletion strains, locus YPR163C, strain tif3, stronger effect = lower value 0.977 | S. cerevisiae deletion strains, locus YPR167C, strain met16, stronger effect = lower value 0.977 | S. cerevisiae deletion strains, strain wtn01, stronger effect = lower value 0.997 | S. cerevisiae strains, strain wild type, stronger effect = lower value 1

Source: PubChem BioAssay AID1159580 (chemical genetic matrix, 2015)
